High-throughput results: PubChem BioAssay, National Center for Advancing Translational Sciences (NCATS)
Sampled rows, rich in hits. Any-hit rate of the full collection: about 7.1%.
ATXN2 expr inh: ATXN2 expression inhibition; HEK-293 ATXN2-luciferase reporter, luminescence, 24 h; Potency, µM (top dose mostly 57 µM), without a hit: top-dose activity change, negative = inhibition, hits mostly inhibitors; hit rate 0.72% among 360,000; AID 1745845; also: potency is read from the fitted curve at half-maximal effect; % is scaled to controls: 0 for no effect and ±100 for the full control effect; nearly all actives have a fitted effect of over 55% in size
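ATXN2-luciferase reporter cells (luciferase flanked by upstream and downstream ATXN2 gene portions) were treated 24 h at 37 °C with compounds at up to 57 uM. SteadyGlo luminescence gave expression; GF-AFC fluorescence gave viability.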
SW480 rereplic: inducers of DNA re-replication in SW480 colon cancer cells. SW480 DNA re-replication, Hoechst DNA content imaging, 48 h. Potency, µM (top dose mostly 46.1 µM), inactives show top-dose re-replication activation, most hits filed as activators. hit rate 1.8% among 340,000. AID 624297; also: potency is read from the fitted curve at half-maximal effect; % of control where 0% means no effect; nearly all actives have a fitted effect of over 55% in size
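Cells (250 per well) received 23 nL compound or DMSO by pin tool and were kept 48 hr at 37 C, 5% CO2. Nuclei were then stained with Hoechst for 40 min and scanned for DNA content.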
PINK1 modulator: changes PINK1 expression; Potency, µM (titrated, usually from 76.6 µM), without a hit: at the highest dose activation (PINK1 increase), most hits filed as activators; PINK1 immunofluorescence, high-content cytometry, 24 h; hit rate 0.2% among 410,000; active = well fitted activation curve with a large enough effect; inconclusive = small, poorly fitted or top-dose-only effect; cell line not stated here; also: potency is read from the fitted curve at half-maximal effect; % of control where 0% means no effect; nearly all actives have a fitted effect of over 65% in size
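Measures PINK1 amount and localization on or inside mitochondria by immunofluorescence. Stable cells get compounds at 5 concentrations for 24 hours before fixation and staining; CCCP controls included.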
IL-1B inflam inh: inflammasome signaling inhibition, IL-1 beta readout. THP-1 LPS/ATP IL-1B secretion, AlphaLISA, 16 h; stronger effect = lower value. activity change, % at 57.5 µM. hit rate 4.7% among 360,000; in the data active = activity change below about -50%; inconclusive = mostly about -30% to -49%; also: % is scaled to controls: 0 for no effect and ±100 for the full control effect
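Secreted IL-1B measured by AlphaLISA bead assay after 16 h compound exposure of THP-1 cells; compounds (final up to 57.5 uM) added 1 h before LPS (250 ng/mL) and ATP (1.25 mM) stimulation; lower signal means less secretion.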
MCF10A rereplic: inducers of DNA re-replication in MCF 10A breast cells | MCF 10A DNA re-replication, Hoechst nuclear intensity, 48 h | Potency, µM (highest dose often 46.1 µM), inactives show at the top dose activity, positive = re-replication, actives largely listed as activators | hit rate 2.9% among 350,000 | AID 624296; also: potency is read from the fitted curve at half-maximal effect; % of control where 0% means no effect; nearly all actives have a fitted effect of over 50% in size
S2 tox: cell viability loss in ATXN counter-screen. Potency, µM (top dose mostly 56.7 µM), usual class: cytotoxic. hit rate 0.49% among 400,000. AID 651635. S2 cells (HEK-293 line with an ATXN2-luciferase reporter) viability, CellTiter-Fluor protease fluorescence, 24 h; also: potency is read from the fitted curve at half-maximal effect; nearly all actives have a fitted effect of over 40% in size
* marks the source's active call; other numbers are inactive results; i = inactive; ? = inconclusive; / = not tested or not shown; ! = repeats disagree; [ ] = another dose, or the depositor's remark. Unless noted, calls follow the shape of the dose curve; as a rule, active = well fitted curve in the direction sought with a large enough effect; inconclusive = small, poorly fitted or top-dose-only effect, or another doubt; inactive = no such curve, though single readings can be large; an effect the other way counts as inactive or inconclusive.

SMILES | ATXN2 expr inh | SW480 rereplic | PINK1 modulator | IL-1B inflam inh | MCF10A rereplic | S2 tox
CCOc1ccc(CCNC(=O)c2cc3c(-c4cccc(OC)c4)nn(C)c3s2)cc1OCC | ? | / | 6% | / | / | ?
O=[N+]([O-])c1ccc(Cl)c([N+](=O)[O-])c1 | ? | ? | 0% | -110* | ? | 18µM*
CNC(=O)Oc1cccc2ccccc12 | -7% | 0% | -1% | 14 | 0% | i
COc1ccc(NS(=O)(=O)c2ccc3c(c2)oc(=O)n3C)cc1Cl | -22% | -27% | 0% | 12 | 8% | i
COC(=O)C1=C(c2ccc(-c3ccccc3)c(F)c2)C[C@@H]2CC[C@H]1N2C(=O)N1CCCC1 | ? | -2% | -2% | -69* | 16% | ?
COc1ccc(-c2nn(CCC#N)cc2C(=O)Nc2ccccc2)cc1OC | / | -6% | 2% | -5 | -2% | i
c1ccc(N2CC[C@@]3(CCCNC3)C2)cc1 | / | / | 0% | / | / | /
CC[C@]1(O)CC[C@H]2[C@@H]3CCC4=CCCC[C@@H]4[C@H]3CC[C@@]21C | -23% | 24µM* | / | / | ? | ?
COc1cc(CC#N)cc(OC)c1OC | 4% | / | / | / | / | i
[O-]c1ccccc1-[n+]1c(-c2ccccc2)cc(-c2ccccc2)cc1-c1ccccc1 | ? | 3%[9.22 µM] | 16µM* | -84* | ? | ?
Cc1ccccc1-[n+]1c(-c2ccccc2)cc(-c2ccccc2)cc1-c1ccccc1 | ? | 2.3µM* | 10µM* | -90* | 17% | 13µM*
Cc1cc(NC(=O)COC(=O)c2c(C)nn(Cc3ccccc3)c2C)no1 | -5% | 3%[9.22 µM] | 0% | -1 | 0% | i
O=c1[nH]c2ccccc2n1C1CCN(C(CCc2ccccc2)c2nnnn2Cc2ccccc2)CC1 (stereo not given) | 8.9µM* | / | -1% | -93* | / | 8.9µM*
O=c1c2ccccc2nc(/C=C/c2ccccc2)n1-c1ccccc1F | / | / | 1% | / | / | /
O=C1NC(=O)N(Cc2ccco2)C(=O)/C1=C/C=C/c1ccco1 | ? | ? | 1% | -100* | 18µM* | ?
Cc1cc(C)cc(N2C(=O)NC(=O)/C(=C/c3cccn3-c3ccc(Cl)cc3)C2=O)c1 | ? | 9% | -1% | -96* | 16µM* | /
COC(=O)C1=C(c2ccccc2OCc2ccccc2)C[C@@H]2CC[C@H]1N2C(=O)NCCOc1ccccc1Cl | ? | 28% | 0% | ? | ? | ?
CN1CC=C(/C=C/c2ccc(-c3ccccc3)cc2)CC1 | / | 6% | 4% | ? | 16µM* | ?
C[n+]1c2ccccc2nc2ccc(NCCO)cc21 | -34% | ? | -2% | -10 | -2% | 13µM*
CCc1ccc(CN2CCN(Cc3cc(Br)ccc3O)CC2)cc1 | -34% | ? | 40µM* | -18 | ? | i
C=CCN1C(=O)NC(=O)/C(=C/c2ccc(OC)c(CSc3ccccn3)c2)C1=O | 0% | 1% | 1% | 19 | 10% | ?
CCOc1cc2c(cc1OCC)-n1cccc1C(c1ccccc1O)NC2 (stereo not given) | -23% | -20% | 6% | -4 | 7% | i
C=C1C(=O)O[C@@H]2C[C@@H](C)[C@@H]3C=CC(=O)[C@@]3(C)[C@@H](OC(=O)CC(=O)O[C@H]3[C@@H]4C(=C)C(=O)O[C@@H]4C[C@@H](C)[C@@H]4C=CC(=O)[C@]43C)[C@H]12 | 0.32µM* | ? | 5% | 0 | ? | /
Cn1c(O)c(/C=N/NC(=O)c2ccncc2)c(=O)[nH]c1=S | / | ? | -1% | 4 | 0% | i
CCCCCCCSc1cc(OC)c(CCN(C)C)cc1OC | 22µM* | ? | -6% | -100* | ? | /
SMILES | ATXN2 expr inh | SW480 rereplic | PINK1 modulator | IL-1B inflam inh | MCF10A rereplic | S2 tox
CC[C@H](C)C(=O)O[C@@H]1[C@H](O)[C@@H]2[C@H](CN3C[C@@H](C)CC[C@@H]3[C@@]2(C)O)[C@@H]2C[C@@]34O[C@@]5(O)[C@@H](OC(=O)[C@](C)(O)CC)CC[C@@]3(C)[C@H]5[C@H](OC(C)=O)[C@@H](OC(C)=O)[C@H]4[C@]12O | / | / | / | / | / | i
CCCCCSc1cc(OC)c(CCN)cc1OC | -13% | 16µM* | -4% | -28 | ? | ?
COc1ccc(CCNCc2ccncc2)cc1 | -11% | -1% | 1% | 4 | ? | i
COc1cccc(C(=O)C2CN(C)CC2c2ccc(Cl)cc2)c1 (stereo not given) | -17% | -2% | 8% | -59* | 7% | i
Cc1cccc2nc(-c3ccccc3)c(-c3ccc(CN4CCC(n5c(=O)[nH]c6ccccc65)CC4)cc3)nc12 | -38% | / | 1% | -51* | / | ?
COc1cccc(CSc2nc(-c3ccccc3OC)nc3c2Cc2c(CO)cnc(C)c2O3)c1 | ? | / | 0% | / | / | ?
CN1C(=O)C(=Cc2ccccc2Oc2ccc(Cl)cc2)C(=O)N(C)C1=O | 6% | ? | 5% | 0 | 2% | i
COc1ccc(CCNCc2ccccc2)cc1 | / | -7% | 1% | -15 | 0% | i
Cc1ccc(NS(=O)(=O)c2c(F)cc(F)c(Cl)c2F)cc1S(=O)(=O)N1CCOCC1 | -11% | ? | 1% | -3 | 2% | i
Cc1nc(-c2ccc(-c3ccc(C(=O)N4CCc5cc6c(cc54)C4(CCN(C)CC4)CO6)cc3)c(C)c2)no1 | 6% | / | / | / | / | /
CC(=O)O[C@H]1C[C@@H]2OC3C=C(C)CCC3(C)[C@@]1(C)[C@@]21CO1 (stereo not given in full) | ? | 9.2µM* | -7% | -100* | 1µM* | ?
C/C=C(\CC)C(=O)NC(N)=O | / | / | / | / | / | i
CN1C(=O)/C(=C/c2ccc(Cl)s2)C(=O)NC1=S | ? | ? | 0% | -97* | ? | 16µM*
CCN(c1ccc(C)cc1C)S(=O)(=O)c1nnc(NC(=O)c2ccco2)s1 | 0% | ? | 2% | ? | 21µM* | i
CN1CCC2(CC1)CCN(C(=O)Oc1ccccc1)CC2 | / | / | 0% | / | / | /
CCOc1cc2c(cc1OCC)-n1cccc1C(c1c(O)cccc1OC)NC2 (stereo not given) | -32% | ? | 0% | -68* | ? | i
C=C1C(=O)O[C@@H]2C[C@@H](C)[C@@H]3C4OC4C(=O)[C@@]3(C)[C@@H](O)[C@H]12 (stereo not given in full) | 3.2µM* | ? | -1% | -113* | ? | 3.5µM*
C[N+]1=C(/C=C/Nc2ccccc2)C(C)(C)c2ccccc21 | -19% | -4% | -3% | -81* | 10% | i
C[N+]1(CCF)[C@@H]2CC[C@H]1CC(OC(=O)C(O)(c1ccccc1)c1ccccc1)C2 (stereo not given in full) | 4% | / | / | / | / | i
